# Rows were chosen to be rich in hits. Some 3.5% of all compounds tested hit in one or more screens of this group.
# MITF primary – human MITF inhibition, primary screen. O75030. AlphaScreen MITF homodimerization, bead proximity signal. inhibition, % at 2.6 µM. hit rate 0.91% among 650,000. AID 1259374; in the data active = inhibition above about 50%;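 also: 0% = vehicle wells with protein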
# GPR151 ag – human GPR151 activation | Q8TDV0 | PathHunter beta-arrestin GPR151 cells, luminescence | activation, % at 11.2 µM | hit rate 1% among 650,000 | AID 1508602; in the data active = activation above about 4.9%;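 also: 0% = median of compound wells and 100% = cells with positive control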
# Target sequence (Q8TDV0 whole entry, looked up): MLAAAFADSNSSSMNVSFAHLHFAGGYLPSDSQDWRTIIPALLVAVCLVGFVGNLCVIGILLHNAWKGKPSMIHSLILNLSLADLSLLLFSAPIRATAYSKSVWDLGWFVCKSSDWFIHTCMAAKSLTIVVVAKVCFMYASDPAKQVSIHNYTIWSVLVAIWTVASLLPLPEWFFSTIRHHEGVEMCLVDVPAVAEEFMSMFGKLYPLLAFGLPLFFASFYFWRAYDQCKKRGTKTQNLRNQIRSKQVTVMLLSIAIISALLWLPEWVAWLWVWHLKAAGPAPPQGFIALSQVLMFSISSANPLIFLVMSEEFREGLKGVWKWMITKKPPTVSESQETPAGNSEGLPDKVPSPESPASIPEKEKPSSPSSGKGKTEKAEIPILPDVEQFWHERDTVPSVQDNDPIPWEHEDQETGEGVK
# FBW7 activator – human FBW7 E3 ligase activation, primary screen. AlphaScreen FBW7–phospho-cyclin E peptide binding, activator screen. normalized activity (activation), % at 26.1 µM. hit rate 0.13% among 650,000. Q969H0; in the data active = normalized activity above about 1.9%;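 also: purified mutant Fbw7 with reduced substrate affinity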
# TEAD-YAP inh – TEAD-YAP interaction inhibition; HEK-TIYL cells, TEAD-Gal4/YAP UAS-luciferase luminescence; hit rate 1.4% among 640,000; inhibition, % at 9.12 µM; AID 1259422; in the data active = inhibition above about 32%;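 also: 0% = median of test compound wells and 100% = reference inhibitor wells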
# Starred values were filed as active, the others as inactive; ! = a repeat was not active.
SMILES,MITF primary,GPR151 ag,FBW7 activator,TEAD-YAP inh
CCOC(=O)N1CCc2c(sc(NC(=O)CCc3ccccc3)c2C#N)C1,-4.5,0.4,-0.1,54.3*
Cc1ccc(C(=O)Nc2cc(C)c(O)cc2C)cc1,4.0,-0.9,-0.2,65.3*
O=C1CC(c2cccc(Br)c2)c2c(ccc3ccccc23)N1 (configuration not stated),4.6,-0.1,-0.2,51.2*
COCCCn1c(=O)[nH]c2ncc(-c3ccccc3)nc21,-4.8,-0.5,-0.5,9.1
Cc1cccc2cc3c(nc12)OC(C)C(=O)N(Cc1cccnc1)C3 (configuration not stated),-1.9,0.2,0.0,1.0
c1ccc(-n2cnc3c(Nc4ccc5c(c4)OCO5)nc(Nc4ccc5ncccc5c4)nc32)cc1,-6.1,0.3,7.1*,12.2
CC(=O)N(C1=C(N2CCCC2)C(=O)c2ccccc2C1=O)c1ccccc1C,31.4,-4.9,0.5,91.9*
O=S(=O)(c1cccc(CCl)c1)N1CCOCC1,-6.8,-2.3,0.5,-4.9
Cn1c(SCC2CCCCO2)nnc1-c1ccccc1 (configuration not stated),-5.5,-0.3,-0.1,-32.8
CC(C)c1cc(C(=O)NCC2CCC3(CCN(C(C)C)CC3)O2)n[nH]1 (configuration not stated),4.0,-0.1,0.2,5.4
O=C(COC(=O)c1cc2cc(Br)ccc2oc1=O)c1ccc(Br)cc1,15.9,-1.4,0.1,19.3
CCC(CO)Nc1ccc2ncc(-c3ccccc3F)n2n1 (configuration not stated),2.4,-1.2,0.6,41.5*
CCC(C)C(=O)Nc1nnc(SCC(=O)N(C(C)C)C(C)C)s1 (configuration not stated),-3.0,1.8,-0.1,0.9
O=C(NC(c1ccccc1)c1ccccn1)c1ccc([N+](=O)[O-])cc1 (configuration not stated),4.7,1.0,0.0,3.8
COc1ccc2c(c1)C(C)=CC(C)(C)N2S(=O)(=O)c1ccc(Cl)cc1,-1.9,0.6,-0.1,48.0*
CCN1CCN(CCCN(Cc2ccco2)C(=S)Nc2ccc(OC)cc2)CC1,0.9,0.2,0.0,8.7
CCOc1ccccc1N1CCN(C(=O)c2cc(-c3ccccc3)nc3ccccc23)CC1,-6.2,1.1,0.0,45.4*
COc1cccc(Nc2nc(N3CCN(CCO)CC3)nc3c2cnn3C)c1,9.9,1.9,0.2,41.0*
COc1ccc(S(=O)(=O)CCC(=O)Nc2cccnc2)cc1,15.9,-0.2,0.1,8.3
COc1ccc(-c2coc3cc(O)cc(O)c3c2=O)cc1,-5.2,0.4,-0.2,37.0*!
Cc1cc(N/N=C/c2cccc([N+](=O)[O-])c2)nc(-c2ccccc2O)n1,12.5,-0.5,0.2,1.9
CC(C)(C)c1ncn(-c2ccc(Nc3nccc(-c4cn[nH]c4)n3)cc2)n1,2.0,-0.1,-0.1,63.0*
O=C(NCCCN1CCOCC1)c1ccc([N+](=O)[O-])cc1,-5.2,-1.1,-0.1,6.3
O=C(COC(=O)c1ccccc1Br)c1cccs1,1.9,-1.0,0.0,4.8
C=CCc1ccc(OCCNC)c(OC)c1,38.2,3.2,-0.1,2.1
SMILES,MITF primary,GPR151 ag,FBW7 activator,TEAD-YAP inh
CCOC(=O)Cc1nnc(NC(=O)CSc2nc(C)cc(C)n2)s1,-0.8,-1.0,-0.2,0.5
CCc1ccc(NC(=O)C2=CC(c3cccc(OC)c3)=NS(=O)(=O)N2C)cc1,6.1,-1.1,0.0,1.2
Cc1cccc(NC(=O)c2ccc(C(C)(C)C)cc2)n1,-2.0,-4.8,-0.1,44.7*
Nc1ncnc(N2CCCCC2)c1[N+](=O)[O-],-1.1,-0.7,0.0,37.5*
O=C(CSc1nnc2c(n1)[nH]c1ccc(F)cc12)Nc1ccccc1[N+](=O)[O-],13.2,-0.8,-0.2,-5.0
COc1ccc(CN2CCN(C3CCN(Cc4ccccc4)CC3)CC2)cc1OCc1ccccc1,29.1,-0.8,-0.1,4.0
CNC(=O)Cn1nc(C(=O)O)c2ccccc2c1=O,-3.5,-1.2,0.2,5.9
NC(=O)c1cnn(-c2ccnc(NC(=O)Cc3ccc(F)cc3)c2)c1,-16.6,0.1,0.5,75.5*
Cc1n[nH]c(=O)nc1N/N=C/c1ccc(O)cc1,9.4,-8.0,-0.3,4.1
N#CC1=C(N)Oc2c(ccc3cccnc23)C1c1ccc(Br)cc1 (configuration not stated),12.4,-1.1,-1.0,17.4
CCN(CC)C(=O)COc1ccc2c(C)cc(=O)oc2c1C,18.1,-0.2,0.1,-11.0
CSCCC(NS(=O)(=O)c1ccc2ccccc2c1)C(=O)N1CCC(C)CC1 (configuration not stated),-3.1,2.6,-0.1,0.1
O=C1Cc2ccccc2C2(CCN(Cc3ccc(C(=O)c4ccccc4)cc3)CC2)N1,15.5,0.3,-0.7,36.3*
CS(=O)(=O)N1CC=C[C@@H]1C(=O)NCCc1ccccc1,-5.1,1.5,0.0,-11.4
CN(C)CCNc1nc(-c2ccccc2)nc2ccccc12,-1.6,-0.4,-0.1,-14.4
COc1cccc(C2Nc3ccc(C(=O)O)cc3C3C=CCC32)c1 (configuration not stated),65.3*,0.4,-1.7,6.0
COc1ccc2c(c1)CC(C(=O)Nc1ccc(-c3cn[nH]c3)cc1OCCN)CO2 (configuration not stated),27.0,-0.5,-0.1,38.1*
COc1ccc(CN2CCc3nnc(C(C)NC(=O)CCc4ccccc4)n3CC2)cc1 (configuration not stated),9.7,-0.8,-0.1,-0.1
O=C(Cn1cnc2ccccc21)NCCCn1ccc2ccccc21,4.5,2.1,-0.2,6.2
Cc1ccc(C2CC(=O)C=C(NCCc3ccccc3)C2)cc1 (configuration not stated),14.1,-0.1,0.1,-7.0
COC(=O)C(C)N1C(=O)S/C(=C/c2cc(C)n(-c3ccccn3)c2C)C1=O (configuration not stated),-9.1,-0.8,-0.5,42.6*
COc1ccc(C(=O)C2CCN(S(=O)(=O)c3ccc(F)cc3)CC2)cc1,-7.7,-0.1,-0.2,41.9*
CCc1ccccc1-n1c(SCC(=O)Nc2nccs2)nnc1-c1cccnc1,5.6,0.4,-0.1,56.6*
CN(C)CCNC(=O)c1ccc2c(c1)CC(c1nc3ncc(-c4ccnc(N)n4)cc3[nH]1)CO2 (configuration not stated),72.0*,0.9,1.5,-47.8
CCN(CC)c1ccc(N2CCN(S(=O)(=O)c3cc(C)ccc3OC)CC2)nn1,8.6,0.9,0.0,53.8*
COc1cccc(Nc2nc(-c3ccc(OC)c(F)c3)cs2)c1,8.5,-0.2,0.0,19.1
COc1ccc(S(=O)(=O)NNC(=O)C(=O)NNc2ccccc2)cc1,-1.9,0.0,0.0,-5.2

# Bioassay records as filed in PubChem BioAssay.
